Screens (PubChem)
An excerpt weighted towards active compounds, which were near 1.3% of everything screened.
GLD-1 TGE inh – GLD-1-TGE RNA interaction inhibition (C. elegans). inhibition, % at 5.96 µM. AID 2280. 320,000 tested, 0.44% active. purified GLD-1 + fluorescein TGE RNA, fluorescence polarization;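 active = percent inhibition above a per-plate cutoff, the plate mean of test compounds plus 3 SD, cut at about 30% in these data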;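 also: 0% = DMSO wells with GLD-1 and probe and 100% = wells lacking GLD-1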
MCL1-BIM inh – MCL1-BIM-BH3 interaction inhibition (human). Q07820. GST-MCL1 / FITC-Bim-BH3 fluorescence polarization. inhibition, % at 10.9 µM. 320,000 tested, 0.68% active;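 active = inhibition above the mean inhibition of all tested compounds plus 3 SD, set per campaign, cut at about 40% in these data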;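 also: 0% = DMSO wells and 100% = unlabeled Bim-BH3 peptide control; higher means more loss of mP so more displacement of Bim peptide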
EBV gp42 block – blocks Epstein-Barr virus glycoprotein 42 binding | Q1HVG2 | Fluorescence polarization binding assay, mP read-out | inhibition, % (tested at 21.74 µM) | 220,000 tested, 0.42% active | AID 1085; in the data active = inhibition above about 50%
MEX-5 binding – C. elegans MEX-5 TCR-2 RNA binding activity; activity score (negative = inhibition of binding), % at 10 µM; 300,000 tested, 0.38% active; AID 1832; MEX-5/FITC-TCR2 RNA binding, fluorescence polarization; active compounds read low; Q9XUB2;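 active = inhibition past about -25% in most replicates, and total fluorescence under double the plate's negative control median, limit read from the data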;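 also: 0% = DMSO and -100% = 5 µM competing unlabeled TCR2 RNA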
Target sequence (Q9XUB2 whole entry, looked up): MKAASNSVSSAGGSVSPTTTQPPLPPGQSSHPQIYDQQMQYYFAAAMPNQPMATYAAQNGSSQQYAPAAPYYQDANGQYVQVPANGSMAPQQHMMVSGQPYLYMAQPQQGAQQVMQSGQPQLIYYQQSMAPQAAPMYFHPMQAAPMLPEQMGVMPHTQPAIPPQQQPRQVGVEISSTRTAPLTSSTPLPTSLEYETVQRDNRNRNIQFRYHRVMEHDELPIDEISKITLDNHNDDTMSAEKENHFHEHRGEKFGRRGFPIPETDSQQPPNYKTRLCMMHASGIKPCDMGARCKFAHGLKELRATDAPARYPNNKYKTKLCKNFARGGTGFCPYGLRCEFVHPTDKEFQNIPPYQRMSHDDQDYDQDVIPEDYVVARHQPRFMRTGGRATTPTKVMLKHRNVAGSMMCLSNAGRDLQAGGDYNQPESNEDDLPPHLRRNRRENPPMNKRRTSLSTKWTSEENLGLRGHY
Bcl-xL primary – Bcl-xL (human) inhibition; inhibition, % at 10.9 µM; Q07817; AID 2129; 320,000 tested, 0.7% active; GST-Bcl-xL / FITC-Bim BH3 peptide fluorescence polarization;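 active = inhibition above the mean of all tested compounds plus 3 SD, cutoff set per campaign, cut at about 30% in these data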;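 also: 0% = DMSO wells and 100% = unlabeled Bim-BH3 peptide competitor; inhibitors lower millipolarization by displacing the labeled peptide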
Target sequence (Q07817 whole entry, looked up): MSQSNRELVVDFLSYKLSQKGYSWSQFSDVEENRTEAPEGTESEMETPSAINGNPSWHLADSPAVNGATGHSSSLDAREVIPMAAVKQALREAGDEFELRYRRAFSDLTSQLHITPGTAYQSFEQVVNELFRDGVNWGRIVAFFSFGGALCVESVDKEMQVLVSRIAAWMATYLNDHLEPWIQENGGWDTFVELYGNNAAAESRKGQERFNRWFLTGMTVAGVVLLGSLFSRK
BCLXL inh confirm – Bcl-xL (human) inhibition, MCL1 counter-screen confirmation; GST-Bcl-xL / FITC-Bim BH3 peptide FP binding; 1,700 tested, 54% active; shares compounds with MCL1-BIM inh; inhibition, % at 10.9 µM;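 active = inhibition above a cutoff equal to the mean inhibition of all tested compounds plus 3 SD, cut at about 30% in these data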;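 also: 0% = DMSO wells and 100% = unlabeled Bim BH3 control peptide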
MCL1 inh confirm – MCL1-BIM-BH3 interaction inhibition, confirmation | shares compounds with MCL1-BIM inh | GST-MCL1 / FITC-Bim-BH3 fluorescence polarization | inhibition, % at 10.9 µM | 1,700 tested, 61% active | AID 2168;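 active = inhibition above the average of all tested compounds plus 3 SD, cut at about 40% in these data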;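 also: 0% = DMSO wells and 100% = unlabeled Bim-BH3 control peptide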
Numbers without * were called inactive; u = inconclusive; x = not tested or not shown; + = active, no number.

SMILES | GLD-1 TGE inh | MCL1-BIM inh | EBV gp42 block | MEX-5 binding | Bcl-xL primary | BCLXL inh confirm | MCL1 inh confirm
O=[N+]([O-])c1cccc(C=Nc2cc3c(cc2Br)OCCO3)c1 | 2.4 | 0.7 | -5.1 | x | 7.1 | x | x
CC(C)Cn1c(SCC(=O)Nc2cccnc2Cl)nnc1-c1ccco1 | -3.2 | x | x | x | x | x | x
Cc1cccc(NC(=O)CSc2nnc(-c3ccco3)c(-c3ccco3)n2)c1C | 3.3 | 40.8* | 31.7 | -13.7 | 25.0 | 98.4* | 140.9*
c1ccc2c(c1)CCCN2Cc1nnnn1CC1CCCO1 (centres undefined) | 107.5* | 196.0* | 70.7* | -14.3 | 161.9* | 102.0* | 124.0*
N#Cc1ccc(Oc2cccc3cccnc23)c([N+](=O)[O-])c1 | 125.4* | 177.4* | x | -6.1 | 149.7* | 33.0* | 50.8*
Brc1cc2c(cc1-c1nc3ccccc3s1)OCO2 | 4.3 | 3.3 | x | 1.1 | -0.5 | x | x
CC(=O)NN1C(=O)/C(=C\c2ccc(Br)o2)SC1=S | 7.8 | 70.9* | -18.9 | -0.9 | 33.4* | 12.7 | 18.3
CN1C(=O)NC(c2ccccc2[N+](=O)[O-])C2=C1CCCC2=O (centres undefined) | + | + | x | -79.8* | + | 154.2* | 176.7*
C[C@@H]1O[C@@H](O[C@H]2[C@H](O)[C@@H](O)[C@H](Oc3c(-c4ccc(O)cc4)oc4cc(O)cc(O)c4c3=O)O[C@@H]2CO)[C@H](O)[C@H](O)[C@H]1O | 2.4 | x | x | x | x | x | x
CCc1ccc(CN2CCCC(CNC(=O)c3cccc(OC)c3OC)C2)cc1 (centres undefined) | 0.0 | -0.6 | x | 1.0 | -1.4 | x | x
Nc1c(C(=O)NC2CC2)c2nc3ccccc3nc2n1-c1ccc2c(c1)OCO2 | 27.1 | 61.1* | 29.4 | -7.5 | 42.4* | 34.8* | 41.7*
COc1ccc2c(c1)c(CC(=O)OCC(=O)O)c(C)n2C(=O)c1ccc(Cl)cc1 | 4.0 | 82.3* | -2.2 | 4.4 | 11.7 | 4.5 | 8.2
O=C(COc1ccccc1C(=O)N/N=C\c1ccc(O)c(O)c1)N/N=C/c1ccc(O)c(O)c1 | 2.8 | 56.3* | 9.4 | -2.2 | 16.3 | 44.2* | 80.7*
CCN(CC)c1ncnc2c1cnn2Cc1ccc(C)cc1 | -6.2 | 45.2* | x | -2.2 | 2.9 | 8.1 | 9.5
C=CCc1cccc(C=Nc2c[nH]c(=O)[nH]c2=O)c1O | 6.8 | 3.4 | x | 0.2 | 3.0 | x | x
CC(=O)OCC1=C(C(=O)O)N2C(=O)C(NC(=O)CCn3nc(C)c(Cl)c3C)C2SC1 (centres undefined) | -3.8 | 5.7 | -7.3 | -3.5 | 6.0 | x | x
O=C(NNc1ccc([N+](=O)[O-])cc1)Nc1ccccc1 | 3.1 | 5.9 | x | 0.2 | 3.4 | x | x
Cc1ccc[n+](-c2[nH]c(=O)sc2/C=N/NC(=O)c2ccccc2[O-])c1 | 30.7* | 74.5* | 52.9* | -26.6* | 43.9* | 38.9* | 56.0*
Cn1nc(-c2ccccc2)c2nc3ccccc3nc21 | -13.1 | 55.4* | 126.3* | u | 55.6* | 101.5* | 111.1*
CCc1ccc[n+](-c2nc3ccccc3nc2C(=C=[N-])C#N)c1 | 50.2* | 84.2* | 37.5 | -13.4 | 87.7* | 21.0 | 27.0
CC(C(=O)O)N1C(=O)/C(=C/C=C/c2ccco2)SC1=S (centres undefined) | -4.2 | 82.9* | x | -86.7* | 49.6* | 58.2* | 86.7*
C/C(=N\Nc1ncnc2sc(C)c(C)c12)c1ccccn1 | 25.1 | 100.5* | x | u | 100.6* | + | +
CN(C)c1ccc(C(=O)/C=C/c2ccc(Br)cc2)cc1 | -7.2 | 2.7 | -36.4 | 3.3 | -0.3 | x | x
O=C1/C(=C/C=C/c2ccco2)SC(=S)N1NS(=O)(=O)c1ccccc1 | -6.2 | 82.5* | -11.5 | x | 66.9* | 45.0* | 72.9*
OCCOCCOc1ccc(-c2nn[nH]n2)cc1 | -0.3 | -3.1 | -2.3 | 0.1 | 2.9 | x | x
SMILES | GLD-1 TGE inh | MCL1-BIM inh | EBV gp42 block | MEX-5 binding | Bcl-xL primary | BCLXL inh confirm | MCL1 inh confirm
CC(=O)NN1C(=O)/C(=C/c2ccc(Br)o2)SC1=S | -3.3 | 45.2* | -12.9 | -20.9 | 18.8 | -6.7 | -25.1
O=C(c1ccccc1)n1c(=O)cc[nH]c1=O | -7.2 | -8.7 | x | -1.0 | 1.3 | x | x
CCN1CCN(S(=O)(=O)c2ccc(C(=O)Nc3sc4c(c3C(N)=O)CCN(CC)C4)cc2)CC1 | -78.8 | -59.9 | x | 0.0 | -21.8 | x | x
Fc1ccc(OCc2nnc(-c3ccccc3Br)o2)c(Cl)c1 | 7.2 | 2.4 | x | -0.1 | 5.3 | x | x
CC(C)C[C@H](NC(=O)C1CC(=O)N(c2ccc3c(c2)OCO3)C1)C(=O)NC1CCCC1 (some centres undefined) | 38.2* | 56.2* | x | -20.7 | 56.0* | 49.1* | 59.2*
CCNc1nc(-c2cc(C)n(Cc3ccco3)c2C)cs1 | 13.8 | 46.5* | -8.6 | -0.5 | 41.3* | 13.6 | 17.6
CN1CCN(C2=C(Cl)C(=O)C(c3cnc(N4CCCCC4)s3)=C(Cl)C2=O)CC1 | 27.3 | 93.3* | -7.2 | -71.1* | 76.5* | 72.1* | 92.3*
O=C1Nc2ccccc2/C1=C/c1cnc(-c2ccccc2)[nH]1 | 73.3* | 161.6* | 58.7* | -10.2 | 138.2* | 102.0* | 117.4*
O=S(=O)(Nc1nc2ccccc2nc1-[n+]1cccc(N=C([O-])c2ccccc2Cl)c1)c1ccccc1 | 12.7 | 84.1* | 74.3* | -9.2 | 71.2* | 59.6* | 90.2*
CC(Nc1c[nH]c(=O)[nH]c1=O)c1ccccc1 (centres undefined) | x | x | x | 1.2 | x | x | x
Oc1ccc(-c2csc(-c3c[nH]c4ccccc34)n2)c(O)c1 | 4.0 | -0.8 | 0.0 | -0.2 | 1.7 | x | x
O=C(c1ccc(Cl)cc1)[C@@H]1[C@@H]2C(=O)N(c3ccc(Cl)cc3)C(=O)[C@@H]2C2c3ccccc3C=NN21 (some centres undefined) | -15.0 | -25.2 | -9.0 | 3.7 | -12.6 | x | x
COC(=O)C1=C(CSc2nc3c(cc2C#N)CN(C)CC3)OC(N)=C(C#N)C1c1ccc(F)cc1 (centres undefined) | 25.9 | 74.0* | 19.2 | -10.4 | 57.8* | 23.6 | 20.5
CN(C)S(=O)(=O)c1ccc2c(c1)nc(CCC(=O)NCCc1ccc(Cl)cc1)n2C | 5.3 | 1.5 | x | 1.2 | -2.1 | x | x
CCC(=O)N1CCN(c2ccc(NC(=O)c3cccs3)cc2)CC1 | 0.0 | 42.5* | -22.0 | -2.0 | 3.0 | 0.6 | -5.5
Cc1ccccc1Nc1cc2ccccc2c(=O)[nH]1 | 49.9* | 81.0* | 23.1 | -21.8 | 82.1* | 85.0* | 93.3*
COC(=O)c1ccccc1Oc1ccc(NC(=O)C(C)(C)CCl)cc1 | -7.4 | 2.6 | 6.7 | 2.3 | 2.9 | x | x
c1coc(CNc2c3c(nc4ccccc24)CCC3)c1 | -101.7 | 62.1* | 9.2 | -13.8 | 65.0* | 14.5 | 9.8
CCOC(=O)N1CCN(S(=O)(=O)c2cccc3ccc(C)nc23)CC1 | 12.3 | 7.1 | -21.6 | -4.2 | 3.0 | x | x
COc1ccc(-c2cc(C(=O)OCC(=O)c3c(N)n(C)c(=O)n(C)c3=O)c3ccccc3n2)cc1 | -0.7 | 3.4 | -20.7 | -3.9 | -0.1 | x | x
